# Shown are actives, neighbours in structure and some others; about 7.5% of the full set was active somewhere.
# FLuc counter – counter-screen for miR-21 project: firefly luciferase inhibitors or activators; P08659; purified FLuc, Km substrates, luminescence inhibition; Potency, µM (doses to about 57.5 µM), without a hit: at the top dose activity change, negative = inhibition, usual class: inhibitors; 360,000 tested, 6.9% active; AID 588342;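 also: plate controls were vehicle for no effect and reference inhibitor for full effect; nearly all actives have a fitted effect of over 55% in size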
# Target sequence (P08659 whole entry, looked up): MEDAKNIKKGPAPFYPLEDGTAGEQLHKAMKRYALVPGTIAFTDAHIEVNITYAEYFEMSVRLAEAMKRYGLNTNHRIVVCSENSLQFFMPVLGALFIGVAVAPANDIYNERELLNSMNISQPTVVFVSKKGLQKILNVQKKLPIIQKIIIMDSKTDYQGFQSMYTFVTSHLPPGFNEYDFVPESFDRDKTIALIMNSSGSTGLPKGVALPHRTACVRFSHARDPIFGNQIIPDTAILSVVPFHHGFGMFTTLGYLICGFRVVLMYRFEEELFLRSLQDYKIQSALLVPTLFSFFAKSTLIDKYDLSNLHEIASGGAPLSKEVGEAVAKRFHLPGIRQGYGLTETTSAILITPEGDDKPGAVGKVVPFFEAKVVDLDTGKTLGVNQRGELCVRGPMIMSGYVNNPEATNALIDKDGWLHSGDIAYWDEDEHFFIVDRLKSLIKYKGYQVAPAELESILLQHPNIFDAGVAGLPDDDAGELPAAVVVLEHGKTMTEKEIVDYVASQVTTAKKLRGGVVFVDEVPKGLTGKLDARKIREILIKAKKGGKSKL
#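 Purified P. pyralis luciferase (10nM final) with 10uM D-luciferin and 10uM ATP (Km levels) in 50mM Tris acetate pH 7.5, 10mM Mg acetate, 0.01% Tween-20, 0.05% BSA; qHTS 6-point titration, ~60 µM downward; luminescence read.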
# SMN2 splice enh – increases expression of the SMN2 splice variant. 210,000 tested, 2.8% active. HEK293 SMN2-luciferase splicing reporter, luminescence, 30-36 h. AID 1458. Potency, µM (top dose mostly 46.1 µM), without a hit: top-dose activity change, positive = activation, usual class: activators; also: % of control where 0% means no effect; nearly all actives have a fitted effect of over 55% in size
#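 qHTS luciferase splicing reporter: luminescence rises when SMN2 exon 7 is included in transfected HEK293 cells. Compound exposure lasted 30-36 h at 37C, with 4.5 mM final sodium butyrate as control, followed by a ONE-Glo read.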
# ELG1 genotox – inducers of genotoxicity in HEK293T ELG1-luciferase cells | HEK293T ELG1-luciferase reporter, luminescence, 16 h | Potency, µM (top dose mostly 46 µM), inactives show top-dose activity change, positive = activation, hits mostly activators | 330,000 tested, 1.3% active | AID 504466; also: % of control where 0% means no effect; nearly all actives have a fitted effect of over 60% in size
#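 Genotoxicity was scored as increased ELG1-luciferase reporter signal, measured by ONE-Glo luminescence (30 min, room temperature). Compound or vehicle exposure of the HEK293T reporter cells lasted 16 hr at 37°C.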
# Rab9 promoter act – Rab9 promoter activation; Huh7 Rab9 promoter-luciferase reporter, luminescence, 24 h; Potency, µM (doses to about 9.22 µM), for the others: top-dose activation, negative = inhibition, actives largely listed as activators; 320,000 tested, 2.8% active; AID 485297; also: % of control where 0% means no effect; nearly all actives have a fitted effect of over 60% in size
#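 Steps: seed 1500 Huh7 Rab9-luc cells per well, rest 2 h at 37 °C; add compound in DMSO; incubate 24 h; add luciferase reagent, 10 min ambient; read luminescence.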
# NPC1 prom act – NPC1 promoter activation; Huh7 NPC1 promoter luciferase reporter, 24 h; AID 485313; 320,000 tested, 2.4% active; Potency, µM (top dose mostly 9.22 µM), for the others: at the highest dose activation, actives largely listed as activators; also: % of control where 0% means no effect; nearly all actives have a fitted effect of over 60% in size
#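 Luciferase expression driven by the NPC1 promoter was measured in stably transfected Huh7 cells after a 24 h compound incubation, using a luciferase reagent and a luminescence read.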
# Luc counter – Kinase-Glo luciferase inhibition (counter-screen); Kinase-Glo luciferase, ATP luminescence, 8 min; Q27757; Potency, µM (series often up to 38.3 µM), without a hit: top-dose activity change, negative = inhibition, usual class: inhibitors; 200,000 tested, 0.28% active; AID 1379; also: % is scaled to controls: 0 for no effect and ±100 for the full control effect; nearly all actives have a fitted effect of over 60% in size
#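 Luminescence was the read-out, taken after 8-minute incubation at ambient temperature. Luciferase turned over luciferin with 10 uM ATP in imidazole pH 7.2 buffer containing KCl, MgCl2, Tween 20 and BSA.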
# Numbers without * were called inactive; ? = inconclusive; nt = no result given. Calls follow the shape of the dose curve; as a rule, active = well fitted curve in the direction sought with a large enough effect; inconclusive = small, poorly fitted or top-dose-only effect, or another doubt; inactive = no such curve, though single readings can be large; an effect the other way counts as inactive or inconclusive. Potency is read from the fitted curve at half-maximal effect.
SMILES,FLuc counter,SMN2 splice enh,ELG1 genotox,Rab9 promoter act,NPC1 prom act,Luc counter
Cc1ccc(NC(=O)Nc2cccnc2)cc1Cl,4.8µM*,nt,?,28%,?,nt
C=C1C[C@]23CC[C@H]4C(CO)(CO)C[C@@H](O)C[C@@]4(C)[C@@H]2CC[C@H]1C3,nt,-27%,nt,nt,nt,2%
Cc1ccc(-c2csc(NC(=O)c3cccc(N4C(=O)CCC4=O)c3)n2)o1,9.5µM*,-29%,-1%,-4%,0%,-2%
Cc1cn2c(N)c(C=C3C=C(Cl)C(=O)C(Cl)=C3)c(=O)nc2s1,17µM*,-12%,0%,-4%,-2%,1%
CC(=O)Cc1nsc(NC(=O)c2ccc(-c3cc(C(F)(F)F)ccc3Cl)o2)n1,-18%,?,-12%,-16%,-14%,-3%
N#CCSc1nc2[nH]ncc2c(=O)n1-c1ccccc1Br,0.13µM*,nt,?,0.32µM*,?,10µM*
CN(Cc1ccco1)c1ncnc2ccc(-c3cccc(C#N)c3)cc12,nt,7%,nt,nt,nt,-5%
Cc1cc(C(=O)NNC(=S)NC2CCCCC2)cs1,2%,nt,11%,1.3µM*,?,nt
O=C(NCc1ccccc1)Nc1cccn(Cc2cccc(F)c2)c1=O,?,-27%,1%,0%,-3%,3%
COc1ccc(-c2nc3c4ccccc4ccn3c2C=O)cc1,-11%,-4%,3%,7%,-3%,4%
Cc1cccc(N2CCN(C(=O)Nc3cn(CC(C)C)c(=O)c4ccccc34)CC2)c1C,5%,nt,nt,nt,nt,nt
O=C(Nc1ccc2nc(-c3cccnc3)[nH]c2c1)c1ccco1,?,11%,-1%,-4%,-3%,2%
O=C(Nc1ccc(Cl)c(Cl)c1)c1ccc(Cl)c(Cl)c1,12µM*,nt,12%,3.5µM*,3.5µM*,nt
O=C(CSc1ncc(S(=O)(=O)c2ccccc2)c(=O)[nH]1)Nc1ccccc1Cl,3%,nt,-1%,-2%,-2%,nt
O=C1/C(=C/c2cccc(F)c2)Oc2cc(O)ccc21,11µM*,nt,1%,5%,19%,nt
N#C/C(=C\c1ccc(-c2ccc(C(=O)O)cc2)o1)c1nc2ccccc2[nH]1,9.5µM*,?,18%,2.5µM*,4µM*,-2%
Cc1cccc(C(=O)Nc2cccc(OCc3cc(=O)n4c(C)csc4n3)c2)c1,-2%,-7%,nt,nt,nt,nt
O=C(O)/C=C/C(=O)Nc1cccnc1,-1%,9%,5%,-5%,2%,-1%
COc1ccc(-c2cn3c(n2)sc2cc(C(=O)Nc4ccc(C)c(C)c4)ccc23)cc1,-3%,nt,nt,nt,nt,nt
Oc1ccc(/C=N/Nc2nn3cnnc3c3ccccc23)cc1,9.5µM*,nt,1%,2%,?,nt
S=C(c1ccc(-c2cc(Cl)ccc2Cl)o1)N1CCCCC1,17µM*,-36%,-3%,-4%,3%,1%
CC(C)(C)c1ccc(C(=O)Nc2cccc([N+](=O)[O-])c2)cc1,1.7µM*,11µM*,?,2.2µM*,2.5µM*,-2%
Cn1c(NC(=O)CCc2ccccc2)cc(=O)n(C)c1=O,13µM*,?,16µM*,2.8µM*,?,-6%
Cc1cc(NC(=O)Cc2ccsc2)ccc1Br,17µM*,nt,2%,23%,22%,nt
Cc1nc(-c2ccccn2)nc(N(C)c2ccccc2)c1Cl,15µM*,nt,-9%,-2%,-1%,nt
COC(=O)Cc1ccc(NC(=O)c2ccc(C)c(C)c2)cc1,3µM*,?,5.2µM*,2.5µM*,?,-6%
Cc1ccccc1NC(=O)c1cnn(-c2ccccc2)c1C,13µM*,nt,4%,?,?,nt
COc1cc(-c2nc3cnccn3c2Nc2ccccc2)ccc1O,-9%,14µM*,6%,-7%,-7%,4%

# Assay outcomes from PubChem.
